H9c2 protect – myocardial damage modulation in H9c2 cells. protection from H2O2 cell death, % at 20 µM. 360,000 tested, 0.63% active. H9c2 cardiomyocytes, H2O2 injury protection, ATPLite, 2 h;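 active = compounds giving at least 50% protection of heart cells from peroxide-induced death in the single-dose screen, raw or plate-pattern-corrected value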;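 note: 0% = DMSO wells with peroxide and 100% = DMSO wells without peroxide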
697 NFkB inh – lowers PMA/ionomycin-induced NF-kB signal in 697 B cells. inhibition, % at 4 µM. 330,000 tested, 0.33% active. AID 435022. 697 B-cell NF-kB luciferase reporter, 16 h; in the data active = inhibition above about 35%
Gli-Sufu antag – blocks Gli-Sufu signaling in a luciferase reporter; Sufu-KO-LIGHT fibroblasts, Gli luciferase reporter luminescence; inhibition, % at 5 µM; 340,000 tested, 0.74% active;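 active = inhibition above about 55%, limit read from the data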;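 note: 0% = DMSO-treated cells and 100% = wells with medium but no cells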
NR2F2 inh – inhibitors of human COUP-TFII (NR2F2); HEK293T NGFI-A luciferase reporter, luminescence; 370,000 tested, 0.7% active; inhibition, % at 8.6 µM;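 active = inhibition above a per-plate cutoff, mean inhibition of test wells between control levels plus 3 SD, cut at about 38% in these data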;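 note: cells cotransfected with COUP-TFII expression vector driving the NGFI-A reporter; 0% = median of COUP-TF2 test wells and 100% = reporter-only cells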
Target sequence (P24468 whole entry, looked up): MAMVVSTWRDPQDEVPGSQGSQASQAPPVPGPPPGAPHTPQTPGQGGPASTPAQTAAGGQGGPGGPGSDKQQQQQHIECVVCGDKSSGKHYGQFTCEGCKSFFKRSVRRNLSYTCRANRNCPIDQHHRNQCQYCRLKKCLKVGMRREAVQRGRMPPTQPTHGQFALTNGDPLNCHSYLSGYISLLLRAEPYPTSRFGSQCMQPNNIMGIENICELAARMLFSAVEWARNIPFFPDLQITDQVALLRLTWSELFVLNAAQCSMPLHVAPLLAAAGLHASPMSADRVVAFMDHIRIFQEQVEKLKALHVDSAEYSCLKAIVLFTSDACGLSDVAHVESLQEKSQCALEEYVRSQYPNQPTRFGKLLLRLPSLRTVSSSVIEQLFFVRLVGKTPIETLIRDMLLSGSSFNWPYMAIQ
Jurkat NFkB inh – lowers PMA/ionomycin-induced NF-kB signal in Jurkat cells; inhibition, % at 4 µM; 330,000 tested, 0.53% active; PMA/ionomycin-induced NF-kB luciferase reporter, luminescence; AID 435003; in the data active = inhibition above about 50%
H9c2 TAG inh – reduces triacylglycerol accumulation in H9c2 cells | Nile Red lipid (TAG) fluorescence; cells loaded with 200 µM oleic acid | 230,000 tested, 0.66% active | inhibition, % at 12.5 µM;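 active = pattern-corrected inhibition of lipid staining of at least 50% with the nuclear-stain viability signal not falling by more than 50%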;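 note: 0% = DMSO wells and 100% = triacsin C control wells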
Jurkat NFkB conf – lowers PMA/ionomycin-induced NF-kB signal in Jurkat cells; shares compounds with Jurkat NFkB inh; Jurkat NF-kB luciferase, 16 h; inhibition, % at 4 µM; 2,700 tested, 27% active;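 active = inhibition reaching about 45% at 4 µM in either replicate, limit read from the data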;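 note: plate controls were PMA/ionomycin stimulated DMSO wells for no effect and unstimulated DMSO wells for full effect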
The depositor's hits bear a star; · = no result given. This is a sample that favours compounds with a hit; in the whole collection about 2.6% have one here.

SMILES	H9c2 protect	697 NFkB inh	Gli-Sufu antag	NR2F2 inh	Jurkat NFkB inh	H9c2 TAG inh	others
COC(=O)c1cccc(NC(=O)NC(=O)c2ccc(Cl)cc2)c1	0	-34	-76	-8	86*	0	Jurkat NFkB conf=3
Cc1cc(O)c(Sc2ncn[nH]2)cc1NS(=O)(=O)c1ccc(Cl)cc1	-3	-21	-1	-10	-18	-10
Cc1cccc(Nc2nc(-c3ccccn3)cs2)n1	-13	-169	-61	-30	-185	·	Jurkat NFkB conf=-93
NNC(=O)COc1ccccc1F	2	-1	-1	-16	96*	6	Jurkat NFkB conf=2
COC(=O)C1CN(Cc2ccccc2)CCS(=O)(=O)N1Cc1cccc(Cl)c1 (stereo not drawn)	·	·	·	-14	·	·
COc1cc(OC)c(C2=NOC(C(=O)NCc3cccs3)C2)cc1Cl (stereo not drawn)	6	-16	11	8	54*	31	Jurkat NFkB conf=22
COc1ccc(C2CC(C(F)(F)F)n3nc(C(=O)N(C)Cc4cn(C)nc4C)c(Cl)c3N2)cc1 (stereo not drawn)	2	-26	0	10	-2	3
COc1ccc2[nH]c(=O)c(CN(C(=O)NC3CCCCC3)C3CCCCC3)cc2c1	-6	-3	34	-24	-11	·
COC(=O)C1Cc2c([nH]c3ccccc23)CN1 (stereo not drawn)	6	-8	-3	4	53*	7	Jurkat NFkB conf=8
Cc1ccc(C(=O)OCC(=O)c2ccccc2)cc1	-15	-120	-123	-48	-169	-6	Jurkat NFkB conf=-63
Cc1ccn2cc(-c3cccc([N+](=O)[O-])c3)nc2c1	-8	-190	-82	-34	-166	8	Jurkat NFkB conf=-95
Cc1ccc2nc(NC(=O)c3cc(-c4ccco4)nc4ccccc34)sc2c1	-16	-18	-7	5	-7	·
O=C(Nc1cnc2sccn2c1=O)c1ccc(Cl)cc1Cl	-11	-176	-24	-29	-151	·	Jurkat NFkB conf=-48
COc1ccc(-n2c(COc3ccccc3)nnc2SCC(=O)Nc2ccccc2-c2ccccc2)cc1	·	·	·	14	·	·
N/C(=N\OCc1ccc([N+](=O)[O-])cc1)c1ccccn1	·	23	-20	·	60*	·	Jurkat NFkB conf=65*
C[C@H](CO)N1C[C@H](C)[C@@H](CN(C)S(=O)(=O)c2ccc(F)cc2)Oc2ccc(NC(=O)Nc3ccccc3)cc2C1=O	18	24	1	-3	-2	26
O=C(NC(=S)Nc1cccc(Cl)c1N1CCCCC1)c1ccc2c(c1)OCCO2	2	-29	-3	5	50*	·	Jurkat NFkB conf=2
CCc1nc2oc3ccccc3c(=O)c2c(=O)n1-c1ccc(C)cc1	-1	-116	-12	-29	-91	5
O=C(Nc1cccnc1)c1ccc(Cl)c(S(=O)(=O)N2CCc3ccccc32)c1	25	-24	1	15	17	3
Cc1ccsc1/C=C/c1ccc2cccc(O)c2n1	30	-144	11	-34	-148	·
COc1cnn(-c2ccccc2)c(=O)c1N(C)C	3	11	-2	14	-3	·
Cc1nonc1OCCN1CCN(c2ccc([N+](=O)[O-])cc2)CC1	-3	-18	-12	-25	58*	3	Jurkat NFkB conf=24
Cn1c(/C=C/c2ccc([N+](=O)[O-])o2)nc2ccccc2c1=O	-10	-35	82*	·	82*	-16	Jurkat NFkB conf=26
Fc1cccc(Nc2nc3ccccc3n3nnnc23)c1	19	-15	-16	0	-6	14
O=C(c1cccs1)N1CC[C@H]2[C@H](CCCN2Cc2ccc(F)cc2)C1	·	·	·	-13	·	·
SMILES	H9c2 protect	697 NFkB inh	Gli-Sufu antag	NR2F2 inh	Jurkat NFkB inh	H9c2 TAG inh	others
CCOC(=O)C1CCCN(C(=O)c2cc3c(-c4cccc(OC)c4)nn(C)c3s2)C1 (stereo not drawn)	14	-15	-3	16	55*	-24	Jurkat NFkB conf=11
COC(=O)c1cc2c(c3c4cc(OC)ccc4n(S(=O)(=O)c4cccc(C)c4)c13)C(=O)N(C)C2	·	·	·	4	·	·
COc1ccc(-c2coc3c(C(=O)Nc4cccc(C(C)=O)c4)cccc23)c(C)c1	-3	·	·	18	·	-16
CC(=Nc1ccc(Br)cc1)c1sc2ccccc2c1O	-27	-130	-113	-44	-201	5	Jurkat NFkB conf=-13
COCCNC(=O)C(=O)Nc1ccc2c(c1)N(S(=O)(=O)c1cccs1)CCC2	-2	3	-8	-12	60*	32	Jurkat NFkB conf=24
CC(/C=N/Nc1nc(C)cc(=O)[nH]1)=C\c1ccccc1	4	7	-36	16	7	·
COc1cccc(/C=N/NC(=O)CNC(=O)/C=C\c2ccccc2)c1O	52*	-14	7	-4	6	·
O=C(CSc1nnc(-c2ccc(Cl)cc2)n1Cc1ccco1)Nc1ccc(S(=O)(=O)Nc2nccs2)cc1	·	·	·	-8	·	·
O=C(N/N=C/c1ccc(Cl)cc1)c1cc(-c2cccnc2)nc2ccccc12	-3	-42	-18	7	66*	47	Jurkat NFkB conf=15
OCCCNc1c2ccccc2nc2ccccc12	4	18	8	-69	84*	·	Jurkat NFkB conf=-23
C/C(=N\NC(=O)c1ccccc1Cl)c1ccccn1	37	-146	64*	-14	89*	·	Jurkat NFkB conf=-17
O=C(/C=C/c1ccc(Cl)cc1Cl)N1CCc2ccccc21	-10	-195	-94	-28	-155	·	Jurkat NFkB conf=-88
Clc1ccc(OCc2nc(-c3ccccn3)no2)c(Br)c1	-30	-244	-83	-10	-165	-16	Jurkat NFkB conf=-119
C[C@@H]1CN(c2ccc(N3CCN(C(=O)OC(C)(C)C)C[C@H]3C)cc2C#N)CCN1Cc1ccccc1	·	·	·	25	·	·
CC[C@H](NC(=O)[C@@H](Cc1ccccc1)NC(=O)[C@H]1O[C@@H](n2cnc3c(=O)[nH]c(N)nc32)[C@H](O)[C@@H]1O)c1ccccc1	·	·	·	2	·	·
O=C(Nc1ccc(F)c(C(F)(F)F)c1)Nc1nnc(-c2ccncc2)s1	·	·	·	-15	·	·
COc1ccc(-n2nc(C(=O)NCC(=O)Nc3cc(OC)c(OC)c(OC)c3)c3ccccc3c2=O)cc1OC	48	31	2	-16	57*	·	Jurkat NFkB conf=-8
C=CCNc1nc(NCCOC)c2sc(-c3ccccc3)cc2n1	-6	·	·	18	·	5
O=C(Nc1ccc2c(c1)CCC2)c1ccccc1	-9	-242	-118	-39	-159	·	Jurkat NFkB conf=-154
C/C(=N\NC(=O)c1cccc2ccccc12)c1ccccn1	28	-30	80*	-12	95*	19	Jurkat NFkB conf=18
CCN(CC)c1ccc2nc3ccccc3[n+](CC)c2c1	-20	18	26	·	56*	·	Jurkat NFkB conf=56*
COC(=O)[C@]12C[C@H](CC(=O)N3CCN(C(=O)C4CC4)CC3)C(=O)N(Cc3cccc4ccccc34)C1=C[C@H](COCc1ccccc1)O[C@@H]2C	·	·	·	9	·	·
CC[C@@H](CCCCCCCn1ccc2ccccc21)CCC(=O)N(c1ccccc1)c1ccccc1	·	·	·	7	·	·
CCn1c(SCC(=O)N/N=C/c2ccc(C)s2)nc2ccccc21	-2	-46	-9	-12	53*	-13	Jurkat NFkB conf=22
Cc1ccc(C(=O)CCNc2ccc(F)c(Cl)c2)o1	15	-27	43	-9	73*	-11	Jurkat NFkB conf=-1
COc1ccc(S[C@]2(C(=O)N(C)C)CC(=O)N(S(=O)(=O)c3ccc(F)cc3)[C@@H]2c2ccc(OC)cc2)cc1	·	·	·	5	·	·
Cc1noc(C)c1COC(=O)c1ccc(F)c(S(=O)(=O)N2CCCCC2)c1	-17	4	7	15	-8	-14

Screening data: PubChem, several laboratories
